Experiment in all cases: DAPPL (digital affinity profiling via proximity ligation, sequencing); 10 mM Tris-HCl pH 7.5, 50 mM NaCl, 1 mM DTT, 4% glycerol, room temperature, 30 min; GST-TFs on glutathione beads, 16-mer random dsDNA library, 0.1% formaldehyde crosslink after washing; high values mean tight binding
The target in one assay is T1, FLI1 (Homo sapiens, UniProt Q01543 1-452).
T1 sequence: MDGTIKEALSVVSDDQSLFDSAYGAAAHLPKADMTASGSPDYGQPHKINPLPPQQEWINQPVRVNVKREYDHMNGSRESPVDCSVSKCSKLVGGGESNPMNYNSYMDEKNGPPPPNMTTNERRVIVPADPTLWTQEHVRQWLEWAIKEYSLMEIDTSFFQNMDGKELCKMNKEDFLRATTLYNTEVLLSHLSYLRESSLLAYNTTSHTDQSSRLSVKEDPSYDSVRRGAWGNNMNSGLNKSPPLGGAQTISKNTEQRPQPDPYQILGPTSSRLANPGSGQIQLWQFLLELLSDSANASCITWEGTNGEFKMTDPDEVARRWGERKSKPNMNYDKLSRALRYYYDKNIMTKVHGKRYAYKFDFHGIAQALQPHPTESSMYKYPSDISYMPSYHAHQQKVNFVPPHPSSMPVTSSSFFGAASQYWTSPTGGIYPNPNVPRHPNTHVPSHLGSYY
The note with it: protein: recombinant; tags: N-terminal GST; dsDNA, one strand shown. Summed up: (§1)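 After expression in yeast as GST fusions, human transcription factors were bound to glutathione beads, DNA-barcoded and mixed with a tag-only sample. The pools were incubated with 200 nmole of a 16-mer random double-stranded DNA library in Tris/NaCl/DTT/glycerol buffer (30 min, room temperature), washed and crosslinked with 0.1% formaldehyde. Proximity ligation with BsaI/T4 ligase ran for 1 h at 37 °C, before PCR amplification and sequencing on an Illumina NextSeq500. Binding signal is a hexamer's read frequency for a factor divided by its frequency for the tag-only sample.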

The target in a further assay is T2, ELK1 (Homo sapiens, UniProt P19419 1-428).
T2 sequence: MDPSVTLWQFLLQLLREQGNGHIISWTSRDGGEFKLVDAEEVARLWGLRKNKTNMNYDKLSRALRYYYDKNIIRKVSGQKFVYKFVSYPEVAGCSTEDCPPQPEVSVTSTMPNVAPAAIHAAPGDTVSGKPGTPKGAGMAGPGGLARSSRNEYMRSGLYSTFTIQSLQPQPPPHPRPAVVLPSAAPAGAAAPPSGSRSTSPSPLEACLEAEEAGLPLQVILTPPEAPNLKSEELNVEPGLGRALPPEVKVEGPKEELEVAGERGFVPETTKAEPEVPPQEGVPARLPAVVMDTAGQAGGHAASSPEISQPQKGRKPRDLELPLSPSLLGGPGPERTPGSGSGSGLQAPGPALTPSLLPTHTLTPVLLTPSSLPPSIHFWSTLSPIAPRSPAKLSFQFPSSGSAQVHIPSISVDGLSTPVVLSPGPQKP
The note with it: protein: recombinant; tags: N-terminal GST; dsDNA, one strand shown. Summed up: as §1

The target in another assay is T3, GABPA (Homo sapiens, UniProt Q06546 1-454).
T3 sequence: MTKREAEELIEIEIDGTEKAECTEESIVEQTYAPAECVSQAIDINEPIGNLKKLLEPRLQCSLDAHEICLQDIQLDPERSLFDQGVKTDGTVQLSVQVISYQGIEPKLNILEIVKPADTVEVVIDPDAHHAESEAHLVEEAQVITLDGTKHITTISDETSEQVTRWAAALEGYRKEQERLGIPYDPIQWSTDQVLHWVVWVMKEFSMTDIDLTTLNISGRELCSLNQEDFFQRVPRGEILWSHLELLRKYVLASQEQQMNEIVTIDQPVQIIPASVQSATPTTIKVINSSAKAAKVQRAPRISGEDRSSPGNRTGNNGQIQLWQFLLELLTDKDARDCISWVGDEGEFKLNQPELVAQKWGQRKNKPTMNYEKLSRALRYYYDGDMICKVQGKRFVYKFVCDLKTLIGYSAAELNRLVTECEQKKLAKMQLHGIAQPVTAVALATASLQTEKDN
The note with it: protein: recombinant; tags: N-terminal GST; dsDNA, one strand shown. Summed up:
as §1

A further assay deals with T4, ERG (Homo sapiens, UniProt P11308 1-479).
T4 sequence: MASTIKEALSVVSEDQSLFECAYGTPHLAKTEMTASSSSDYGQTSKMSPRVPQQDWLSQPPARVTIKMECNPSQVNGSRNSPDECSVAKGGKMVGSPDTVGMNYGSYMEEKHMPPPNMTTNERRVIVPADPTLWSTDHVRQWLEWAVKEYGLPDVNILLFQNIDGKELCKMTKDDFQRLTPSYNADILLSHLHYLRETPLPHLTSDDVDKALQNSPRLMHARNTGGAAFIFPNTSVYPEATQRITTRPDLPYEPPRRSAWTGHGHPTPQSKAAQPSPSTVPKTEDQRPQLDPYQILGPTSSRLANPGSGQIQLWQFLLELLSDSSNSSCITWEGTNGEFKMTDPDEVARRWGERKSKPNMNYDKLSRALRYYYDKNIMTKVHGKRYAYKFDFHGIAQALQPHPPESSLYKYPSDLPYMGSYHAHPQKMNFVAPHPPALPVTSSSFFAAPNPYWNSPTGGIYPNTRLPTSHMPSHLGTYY
Conditions: protein: recombinant; tags: N-terminal GST; dsDNA, one strand shown. In outline: as §1

For a further assay, the target named is ELF1 (Homo sapiens, UniProt P32519 1-619). Conditions: protein: recombinant; tags: N-terminal GST; dsDNA, one strand shown. Summed up:
as §1

The next assay deals with T5, EHF (Homo sapiens, UniProt Q9NZC4 1-300).
T5 sequence: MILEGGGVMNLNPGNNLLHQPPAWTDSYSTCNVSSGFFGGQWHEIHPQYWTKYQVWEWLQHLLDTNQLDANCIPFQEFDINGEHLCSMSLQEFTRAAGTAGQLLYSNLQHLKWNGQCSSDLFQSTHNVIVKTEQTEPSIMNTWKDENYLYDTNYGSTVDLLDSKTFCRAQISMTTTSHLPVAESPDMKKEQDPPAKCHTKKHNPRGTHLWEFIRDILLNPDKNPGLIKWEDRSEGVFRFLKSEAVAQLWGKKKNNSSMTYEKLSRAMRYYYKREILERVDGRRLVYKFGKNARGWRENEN
Conditions: protein: recombinant; tags: N-terminal GST; dsDNA, one strand shown. Summed up:
as §1

Another assay deals with SPI1 (Homo sapiens, UniProt P17947 1-270). Conditions: protein: recombinant; tags: N-terminal GST; dsDNA, one strand shown. Summed up:
as §1

For the next assay, the target named is SPIB (Homo sapiens, UniProt Q01892 1-262). Conditions: protein: recombinant; tags: N-terminal GST; dsDNA, one strand shown. Summed up: as §1
SPIB, sequence (Q01892 whole entry): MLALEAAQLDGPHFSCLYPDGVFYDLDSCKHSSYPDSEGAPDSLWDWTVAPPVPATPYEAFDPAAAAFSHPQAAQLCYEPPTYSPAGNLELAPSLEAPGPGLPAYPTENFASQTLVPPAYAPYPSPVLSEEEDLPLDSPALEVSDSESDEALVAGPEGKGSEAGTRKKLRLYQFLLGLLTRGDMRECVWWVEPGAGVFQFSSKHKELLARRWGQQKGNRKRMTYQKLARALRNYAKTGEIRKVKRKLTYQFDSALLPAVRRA
The next assay concerns the target T6, ELK3 (Homo sapiens, UniProt P41970 1-407).
T6 sequence: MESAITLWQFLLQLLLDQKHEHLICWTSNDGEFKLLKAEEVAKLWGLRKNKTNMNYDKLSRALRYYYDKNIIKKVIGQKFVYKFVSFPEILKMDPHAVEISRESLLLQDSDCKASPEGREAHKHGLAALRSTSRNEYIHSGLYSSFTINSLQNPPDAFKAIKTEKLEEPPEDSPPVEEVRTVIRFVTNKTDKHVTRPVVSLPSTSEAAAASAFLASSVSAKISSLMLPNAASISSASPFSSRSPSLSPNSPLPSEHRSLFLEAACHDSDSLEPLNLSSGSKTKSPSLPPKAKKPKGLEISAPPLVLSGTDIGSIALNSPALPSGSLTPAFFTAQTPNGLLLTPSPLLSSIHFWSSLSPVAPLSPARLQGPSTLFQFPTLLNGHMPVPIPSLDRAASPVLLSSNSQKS
Conditions: protein: recombinant; tags: N-terminal GST; dsDNA, one strand shown. In outline:
as §1

For another assay, the target named is ETV5 (Homo sapiens, UniProt P41161 1-510). The note with it: protein: recombinant; tags: N-terminal GST; dsDNA, one strand shown. Summed up: as §1
ETV5, sequence (P41161 whole entry): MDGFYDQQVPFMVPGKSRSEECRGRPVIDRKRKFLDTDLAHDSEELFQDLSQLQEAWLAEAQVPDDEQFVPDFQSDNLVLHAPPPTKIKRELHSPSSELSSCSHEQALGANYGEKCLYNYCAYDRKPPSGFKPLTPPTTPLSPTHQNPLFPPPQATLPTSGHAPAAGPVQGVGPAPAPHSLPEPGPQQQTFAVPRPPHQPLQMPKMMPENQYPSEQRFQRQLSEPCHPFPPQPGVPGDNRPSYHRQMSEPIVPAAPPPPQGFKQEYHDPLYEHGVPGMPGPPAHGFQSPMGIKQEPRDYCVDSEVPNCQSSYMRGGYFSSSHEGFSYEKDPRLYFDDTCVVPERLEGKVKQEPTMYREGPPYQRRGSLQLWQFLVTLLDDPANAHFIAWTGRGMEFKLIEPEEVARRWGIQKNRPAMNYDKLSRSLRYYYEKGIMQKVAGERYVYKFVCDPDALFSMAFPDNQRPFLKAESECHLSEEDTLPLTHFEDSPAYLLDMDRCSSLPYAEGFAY
For a further assay, the target named is HSF1 (Homo sapiens, UniProt Q00613 1-529). The note with it: protein: recombinant; tags: N-terminal GST; chain copies: 3; dsDNA, one strand shown. Summed up: as §1
HSF1, sequence (Q00613 whole entry): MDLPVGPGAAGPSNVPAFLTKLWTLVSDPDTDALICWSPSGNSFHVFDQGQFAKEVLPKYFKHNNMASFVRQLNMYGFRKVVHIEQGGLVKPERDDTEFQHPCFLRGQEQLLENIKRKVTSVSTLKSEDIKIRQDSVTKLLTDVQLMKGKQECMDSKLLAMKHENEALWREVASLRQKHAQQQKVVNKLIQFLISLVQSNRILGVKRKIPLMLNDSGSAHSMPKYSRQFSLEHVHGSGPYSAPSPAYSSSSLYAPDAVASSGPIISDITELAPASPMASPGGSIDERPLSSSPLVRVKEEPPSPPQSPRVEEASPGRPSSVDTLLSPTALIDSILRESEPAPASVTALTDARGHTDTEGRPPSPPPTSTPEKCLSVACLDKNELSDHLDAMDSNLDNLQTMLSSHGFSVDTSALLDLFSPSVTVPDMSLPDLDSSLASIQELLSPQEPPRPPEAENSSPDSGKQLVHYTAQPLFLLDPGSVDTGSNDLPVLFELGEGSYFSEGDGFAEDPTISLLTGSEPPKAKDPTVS
For the next assay, the target named is T7, SPIC (Homo sapiens, UniProt Q8N5J4 1-248).
T7 sequence: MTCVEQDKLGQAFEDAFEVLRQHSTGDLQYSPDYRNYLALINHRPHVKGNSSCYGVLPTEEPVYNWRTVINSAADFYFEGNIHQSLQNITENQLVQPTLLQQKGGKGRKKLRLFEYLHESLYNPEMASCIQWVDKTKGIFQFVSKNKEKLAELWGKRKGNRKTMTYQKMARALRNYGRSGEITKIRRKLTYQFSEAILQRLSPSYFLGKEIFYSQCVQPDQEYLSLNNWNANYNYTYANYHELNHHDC
The note with it: protein: recombinant; tags: N-terminal GST; dsDNA, one strand shown. Summed up:
as §1

In the next assay the target is ELF4 (Homo sapiens, UniProt Q99607 1-663). The note with it: protein: recombinant; tags: N-terminal GST; dsDNA, one strand shown. In outline:
as §1

In a further assay the target is T8, ELK4 (Homo sapiens, UniProt P28324-2 1-405).
T8 sequence: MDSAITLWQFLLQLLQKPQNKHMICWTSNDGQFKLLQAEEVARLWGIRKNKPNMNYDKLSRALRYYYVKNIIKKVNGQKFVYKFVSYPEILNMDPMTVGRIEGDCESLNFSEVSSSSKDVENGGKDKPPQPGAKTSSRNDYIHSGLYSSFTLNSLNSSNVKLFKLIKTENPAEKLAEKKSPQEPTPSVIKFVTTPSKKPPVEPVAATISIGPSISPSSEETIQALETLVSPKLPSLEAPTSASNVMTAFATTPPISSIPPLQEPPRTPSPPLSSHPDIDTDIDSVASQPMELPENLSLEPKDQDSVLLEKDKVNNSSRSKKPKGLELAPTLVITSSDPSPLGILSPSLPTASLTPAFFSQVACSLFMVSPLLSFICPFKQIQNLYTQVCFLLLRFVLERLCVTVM
The note with it: protein: recombinant; tags: N-terminal GST; dsDNA, one strand shown. In outline:
as §1

A further assay has as its target T9, ETV2 (Homo sapiens, UniProt O00321 1-342).
T9 sequence: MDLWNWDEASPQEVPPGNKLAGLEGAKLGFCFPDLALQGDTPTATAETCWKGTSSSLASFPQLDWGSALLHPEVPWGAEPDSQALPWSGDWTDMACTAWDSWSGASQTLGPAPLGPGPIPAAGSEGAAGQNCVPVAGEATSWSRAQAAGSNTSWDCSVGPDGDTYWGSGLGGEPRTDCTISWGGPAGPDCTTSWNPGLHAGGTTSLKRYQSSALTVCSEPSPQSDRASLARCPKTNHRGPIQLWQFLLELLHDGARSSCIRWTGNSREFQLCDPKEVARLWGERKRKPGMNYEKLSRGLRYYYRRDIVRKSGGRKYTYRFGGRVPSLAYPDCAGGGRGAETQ
Conditions: protein: recombinant; tags: N-terminal GST; dsDNA, one strand shown. In outline: as §1

The target of the next assay is T10, ELF3 (Homo sapiens, UniProt P78545 1-371).
T10 sequence: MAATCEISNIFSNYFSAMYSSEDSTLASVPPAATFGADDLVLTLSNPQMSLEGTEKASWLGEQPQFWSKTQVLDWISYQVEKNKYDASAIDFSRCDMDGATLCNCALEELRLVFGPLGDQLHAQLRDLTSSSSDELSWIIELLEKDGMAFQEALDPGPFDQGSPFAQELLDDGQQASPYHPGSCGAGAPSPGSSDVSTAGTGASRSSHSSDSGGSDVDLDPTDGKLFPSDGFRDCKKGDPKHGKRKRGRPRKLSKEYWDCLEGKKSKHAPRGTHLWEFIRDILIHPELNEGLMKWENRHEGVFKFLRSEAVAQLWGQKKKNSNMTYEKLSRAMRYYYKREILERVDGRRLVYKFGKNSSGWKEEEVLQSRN
Conditions: protein: recombinant; tags: N-terminal GST; dsDNA, one strand shown. Summed up:
as §1

The target in a further assay is CRX (Homo sapiens, UniProt O43186 1-299). The note with it: protein: recombinant; tags: N-terminal GST; dsDNA, one strand shown. In outline:
as §1

For a further assay, the target named is ETV1 (Homo sapiens, UniProt P50549 1-477). The note with it: protein: recombinant; tags: N-terminal GST; dsDNA, one strand shown. Summed up:
as §1

ELF4, sequence (Q99607 whole entry): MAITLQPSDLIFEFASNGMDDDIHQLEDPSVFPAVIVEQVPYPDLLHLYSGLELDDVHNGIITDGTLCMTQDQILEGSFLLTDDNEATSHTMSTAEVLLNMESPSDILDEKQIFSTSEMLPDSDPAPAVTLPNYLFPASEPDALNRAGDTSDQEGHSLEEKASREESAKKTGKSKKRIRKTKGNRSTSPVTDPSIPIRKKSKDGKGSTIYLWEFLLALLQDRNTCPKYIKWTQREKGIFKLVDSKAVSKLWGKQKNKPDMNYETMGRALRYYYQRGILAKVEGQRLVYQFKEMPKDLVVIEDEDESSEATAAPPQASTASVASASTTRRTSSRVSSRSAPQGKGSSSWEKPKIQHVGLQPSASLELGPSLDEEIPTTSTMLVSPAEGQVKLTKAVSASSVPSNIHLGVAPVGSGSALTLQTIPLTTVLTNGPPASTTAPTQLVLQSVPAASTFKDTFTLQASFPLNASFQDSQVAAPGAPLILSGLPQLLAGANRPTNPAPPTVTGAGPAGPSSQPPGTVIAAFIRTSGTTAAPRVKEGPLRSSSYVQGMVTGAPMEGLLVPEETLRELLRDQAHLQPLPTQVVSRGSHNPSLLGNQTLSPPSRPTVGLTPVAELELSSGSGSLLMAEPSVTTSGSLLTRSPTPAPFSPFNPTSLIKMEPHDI
CRX, sequence (O43186 whole entry): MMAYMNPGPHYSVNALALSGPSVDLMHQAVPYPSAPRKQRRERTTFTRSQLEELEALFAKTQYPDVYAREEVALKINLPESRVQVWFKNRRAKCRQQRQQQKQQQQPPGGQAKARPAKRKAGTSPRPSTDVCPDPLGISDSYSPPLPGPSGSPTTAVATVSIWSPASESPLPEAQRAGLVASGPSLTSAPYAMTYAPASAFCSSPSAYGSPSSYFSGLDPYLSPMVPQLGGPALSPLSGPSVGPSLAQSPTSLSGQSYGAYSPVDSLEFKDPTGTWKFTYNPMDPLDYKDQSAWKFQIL
ETV1, sequence (P50549 whole entry): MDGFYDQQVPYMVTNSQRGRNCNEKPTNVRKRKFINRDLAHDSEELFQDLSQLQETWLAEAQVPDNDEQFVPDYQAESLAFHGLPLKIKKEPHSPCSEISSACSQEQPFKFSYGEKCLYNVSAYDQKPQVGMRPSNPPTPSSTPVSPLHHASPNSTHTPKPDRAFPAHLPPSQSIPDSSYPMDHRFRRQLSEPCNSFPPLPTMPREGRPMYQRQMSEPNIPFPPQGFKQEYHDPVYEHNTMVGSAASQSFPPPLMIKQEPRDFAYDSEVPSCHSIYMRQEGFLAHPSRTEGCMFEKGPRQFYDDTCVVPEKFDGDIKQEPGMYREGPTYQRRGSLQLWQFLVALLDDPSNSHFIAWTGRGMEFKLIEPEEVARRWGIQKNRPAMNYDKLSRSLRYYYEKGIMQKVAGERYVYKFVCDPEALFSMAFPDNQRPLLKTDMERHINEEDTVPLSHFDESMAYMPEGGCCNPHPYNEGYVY
ELF1, sequence (P32519 whole entry): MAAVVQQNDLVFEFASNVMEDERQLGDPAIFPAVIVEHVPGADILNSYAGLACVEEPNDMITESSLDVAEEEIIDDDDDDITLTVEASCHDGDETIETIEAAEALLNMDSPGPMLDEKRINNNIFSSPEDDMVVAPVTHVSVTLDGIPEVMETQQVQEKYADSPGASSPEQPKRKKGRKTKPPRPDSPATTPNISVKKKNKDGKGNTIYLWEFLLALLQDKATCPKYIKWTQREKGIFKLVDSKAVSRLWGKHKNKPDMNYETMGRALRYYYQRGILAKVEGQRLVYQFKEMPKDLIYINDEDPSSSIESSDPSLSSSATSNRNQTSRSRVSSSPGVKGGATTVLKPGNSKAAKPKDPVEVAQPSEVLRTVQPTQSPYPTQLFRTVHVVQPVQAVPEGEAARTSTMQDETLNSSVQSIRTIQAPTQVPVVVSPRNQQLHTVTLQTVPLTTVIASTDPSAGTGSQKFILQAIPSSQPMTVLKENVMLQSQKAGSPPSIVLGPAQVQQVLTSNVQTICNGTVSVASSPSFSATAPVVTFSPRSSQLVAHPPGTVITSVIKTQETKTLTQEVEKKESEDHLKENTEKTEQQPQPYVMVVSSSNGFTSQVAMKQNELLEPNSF

With TAGGTT, the binding signal with FLI1 is 1.13 fold enrichment (6-mer frequency, TF over GST control); in the assay with ELK1 it was 1.04 fold enrichment (6-mer frequency, TF over GST control); with GABPA, 1 fold enrichment (6-mer frequency, TF over GST control); with ERG it was 1.11 fold enrichment (6-mer frequency, TF over GST control); in the assay with ELF1, 1.08 fold enrichment (6-mer frequency, TF over GST control); with EHF, 1.08 fold enrichment (6-mer frequency, TF over GST control). In addition, the binding signal is 1.14 fold enrichment (6-mer frequency, TF over GST control) with SPI1; 1.13 fold enrichment (6-mer frequency, TF over GST control) in the assay with SPIB; 1.16 fold enrichment (6-mer frequency, TF over GST control) in the assay with ELK3; 1.13 fold enrichment (6-mer frequency, TF over GST control) with ETV5; 1.18 fold enrichment (6-mer frequency, TF over GST control) with HSF1; 1.16 fold enrichment (6-mer frequency, TF over GST control) with SPIC. Moreover, the binding signal with ELF4 is 1.09 fold enrichment (6-mer frequency, TF over GST control); with ELK4 it was 1.12 fold enrichment (6-mer frequency, TF over GST control); in the assay with ETV2 it was 1.33 fold enrichment (6-mer frequency, TF over GST control); with ELF3, 1.14 fold enrichment (6-mer frequency, TF over GST control); with CRX, 1.25 fold enrichment (6-mer frequency, TF over GST control); in the assay with ETV1, 1.13 fold enrichment (6-mer frequency, TF over GST control).

For the origin of these results see PMC7862700, “An all-to-all approach to the identification of sequence-specific readers for epigenetic DNA modifications on cytosine”.
